# Test system: EIF2AK1
# Conditions: concentration: 1 μM, replicates: in singlicate; n = 1
# 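Note: KINOMEscan kinase panel screen.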
row,Compound,%Inh [%]
1,CN(C)S(=O)(=O)c1cc(-c2ccc3nccc(-c4cccc(S(N)(=O)=O)c4)c3c2)cnc1N [GSK1669921],8
2,COc1cccc(NC(=O)NC2CCN(c3ccnc(Nc4cc(OC)c(OC)c(OC)c4)n3)C2)c1 (centres unmarked) [GSK1379763],0
3,Fc1ccc(-c2ncn(C3CCNCC3)c2-c2ccnc(Oc3ccc(-c4ccccc4)cc3)n2)cc1 [SB-245391],12
4,Cn1cc(-c2[nH]c3cc(NC(=O)[C@H](N)C4CCCCC4)cc4c3c2C=NNC4=O)cn1,0
5,Cl.Cl.NCC(NCc1ccc(-c2ccnc3[nH]ccc23)s1)c1ccccc1 (centres unmarked) [GSK1321565],0

# Test system: EPHA1
# Conditions: concentration: 1 μM, replicates: in singlicate; n = 1
row,Compound,%Inh [%]
1,COc1cc2c(cc1OCCN1CCNCC1)ncc1c3ccc(C#N)cc3[nH]c21,3
2,CN(c1ccc(NC(=O)Nc2cc(C(F)(F)F)ccc2F)cc1)c1ccnc(Nc2ccc(S(N)(=O)=O)cc2)n1 [GW809893],97.4
3,COc1ccc(Nc2nccc(N3CCC(NC(=O)Nc4cccc(OC)c4)C3)n2)cc1 (centres unmarked) [GSK1379742],10
4,COc1cccc(-c2ccc3c(NC(=O)C4CC4)n[nH]c3n2)c1 [SB-710903],20
5,CNC(=O)c1ccccc1Nc1nc(Nc2ccc(N3CCOCC3)cc2)ncc1Cl.Cl [GSK1576028],90.8
6,O=C(NC1CCN(c2ccnc(Nc3ccc(F)cc3)n2)C1)c1cc2ccccc2s1 (centres unmarked) [GSK1379716],9
7,O=C(Nc1cccc(Oc2ccc3nc(NC(=O)C4CC4)cn3n2)c1)c1ccccc1C(F)(F)F,35
8,Cl.c1ccc(-c2ccc3c(Nc4ccc5[nH]ncc5c4)ccnc3c2)nc1 [GW440137],32
9,Cl.Cl.NCC(NC(=O)c1cc(-c2ccccc2)c(-c2ccnc3[nH]ccc23)s1)c1ccccc1 (centres unmarked) [GSK1321561],26
10,C[C@@H](Oc1cc(-n2cnc3cc(-c4ccnc(NCCS(C)(=O)=O)c4)ccc32)sc1C(N)=O)c1ccccc1Cl [GSK907232],9
11,O=C(Nc1cccc(-c2nn3ccccc3c2-c2ccnc(Nc3cccc(F)c3)n2)c1)c1c(F)ccc(F)c1Cl [GSK357952],5
12,Cc1occc1-c1ncc(OC[C@@H](N)Cc2c[nH]c3ccccc23)cc1-c1ccc2[nH]nc(C)c2c1.O=C(O)C(F)(F)F [GSK682037],0
13,CCc1ccc(-c2ccc3c(c2)-c2c(cnn2C)S(=O)(=O)N3C)cc1,0
14,O=c1[nH]cc(-c2ccc(N3CCOCC3)cc2)c2sc(-c3cn[nH]c3)cc12 [GSK2276055],0
15,Cc1cccc(NC(=O)Nc2ccc(Oc3ncnc4ccn(C)c34)cc2)c1,0
16,CC(C)(C)c1ccc2nccc(Nc3cccc(O)c3)c2c1 [GW856795],74
17,COc1cc(Nc2nccc(-c3c(-c4cccc(NC(=O)c5c(F)cccc5F)c4)nn4ccccc34)n2)cc(OC)c1OC [GSK323521],12
18,CCn1c(-c2nonc2N)nc2c(C#CC(C)(C)O)ncc(OCCCCN)c21.O=C(O)C(F)(F)F.O=C(O)C(F)(F)F [GSK507274],20
19,O=C(Nc1cccc(-c2nn3ncccc3c2-c2ccnc(Nc3ccccc3)n2)c1)c1c(F)cccc1F [GSK198271],42
20,Cn1cc(-c2ccc3c(c2)CCN3C(=O)Cc2cccc(Cl)c2)c2c(N)ncnc21 [GSK2606590],11
21,CN1CCN(Cc2cccc(-c3ccc4c(Nc5ccc(Oc6ccccc6)cc5)ccnc4c3)c2)CC1 [GW578342],0
22,Oc1cc(Nc2ccnc3cc(I)ccc23)ccc1F [GW552771],94.8
23,CCCCc1nn2ncccc2c1-c1ccnc(Nc2ccc(N3CCN(C)CC3)cc2)n1 [GW684941],88
24,O=C(Nc1n[nH]c2cc(-c3ccoc3)ccc12)C1CC1 [SB-738481],13
25,COc1cccc(C2=C(Nc3ccc(Cl)c(C(=O)O)c3)C(=O)NC2=O)c1 [SB-390769],1
26,CCS(=O)(=O)c1ccc(OC)c(Nc2nccc(-c3c(-c4cccc(NC(=O)c5c(F)cccc5F)c4)nn4ncccc34)n2)c1 [GSK326180],23
27,Nc1ncc(-c2cccnc2)c2scc(-c3ccc4c(c3)CCN4C(=O)Cc3ccccc3)c12 [GSK683281],13

# Source: paper PMC5540273 (PLoS ONE, 2017)
